Assay results published in PubChem BioAssay (Tox21).
Records with an inconclusive call do not appear. A number with no mark means an inactive call. Calls of active or inactive are those of the source. Calls follow the shape of the dose curve; as a rule, active = well fitted cell-killing curve with a large enough effect in the repeat runs; inconclusive = weak or mixed curves, or effect the other way; inactive = flat fitted curve, though single readings scatter.

Assay: qHTS assay to identify small molecule agonists of the constitutive androstane receptor (CAR) signaling pathway - cell viability counter screen (AID 1224836); also: nearly all actives have a fitted effect of over 45% in size
Settings: HepG2-CYP2B6-hCAR viability, CellTiter-Fluor, 23 h, PK11195 added to every well; series mostly up to 92.4 µM; viability change, negative = cytotoxic: at the top concentration
Excerpt: U.S. Tox21 Program National Center for Advancing Translational Sciences [NCATS] NIH Chemical Genomics Center [NCGC] U.S. Environmental Protection Agency [EPA] National Institutes of Environmental Health Sciences [NIEHS] National Toxicology Program [NTP] U.S. Food and Drug Administration [FDA] Tox21 Assay Overview: The constitutive androstane receptor (CAR) is a nuclear receptor which regulates multiple drug metabolizing enzymes (DMEs) and transporters. Activating CAR will generally increase the transcription and subsequent translation of CYP2B6 and CYP3A4. These two DMEs represent about 50% of the drug metabolizing potential in the body. […] Recently, there have also been studies performed indicating CARs role in energy metabolism and cancer therapy. Therefore, inducing CARs activity could have a potential effect on diabetes and cancer. Identifying environmental toxins and compounds which modulate CAR, through the use of the Tox21 10K compound collection, will be an important step in determining the toxicity and potential therapeutic effects these factors will have on the human body. To differentiate true CAR agonists from cytotoxic substances, the assay is multiplexed with a cell viability assay.
Tox21 Assay Protocol Summary: A double-stable (hCAR and CYP2B6-2.2kb) transfected cell line, derived from human hepatoma (HepG2) cells, was utilized for the duration of the quantitative high-throughput screens. The HepG2-CYP2B6-hCAR cells were dispensed at 2500 cells/4 uL/well in 1536-well white solid bottom plates using a Multidrop Combi. After the assay plates were incubated at 37 C/5% CO2 for 4 hrs, 23 nL of compounds at 15 concentrations (from 5-48 columns) or positive control (from 1 to 4 columns) were transferred to the assay plates using a Pintool station. One uL of PK11195 (final concentration = 0.75 uM) was added, using a Flying Reagent Dispenser, inside each well. After a 23 hr incubation period at 37 C/5% CO2, 1 uL of CellTiter-Fluor reagent was added into each well of the assay plates using a Flying Reagent Dispenser. The fluorescence intensity in the plates was then measured using a ViewLux plate reader.
% is scaled to controls: 0 for no effect and ±100 for the full control effect; potency is read from the fitted curve at half-maximal effect.

| SMILES | Potency | viability change, negative = cytotoxic |
| --- | --- | --- |
| c1csc(SSc2cccs2)c1 | 54.5 µM (active) | – |
| COC(=O)[C@H]1[C@H]2C[C@@H]3c4[nH]c5cc(OC)ccc5c4CCN3C[C@H]2C[C@@H](OC(=O)/C=C/c2ccc(O)c(OC)c2)[C@@H]1OC | – | -13% [at 42.5 µM] |
| C=C(C)CCCC(C)CCO (stereo not given) | – | -3.25% |
| O=C(OCC(O)CO)c1ccccc1Nc1ccnc2cc(Cl)ccc12 (stereo not given) | – | 0.905% [at 42.5 µM] |
| CCOC(=O)[C@H](CCc1ccccc1)N[C@@H](C)C(=O)N(CC(=O)O)C1Cc2ccccc2C1 | – | 2.71% [at 42.5 µM] |
| Nc1ncnc2c1ncn2[C@H]1CC[C@@H](CO)O1 | – | -8.36% |
| C=C(C)C(=O)OCCOCCOC(=O)C(=C)C | – | -1.19% |
| CC(C)C=O | – | 6.02% |
| CCCCCCCC/C=C\CCCCCCCCCCCC(=O)O | – | -3.07% |
| C[C@]12CC[C@@H]3c4ccc(O)cc4CC[C@H]3[C@@H]1CC[C@@H]2OC(=O)CCC1CCCC1 | inactive | – |
| Cc1ccc(CO)cc1 | – | -0.988% |
| CN(C(=O)CN(CCO)CC(=O)N(C)C(C)(C)Cc1ccccc1)C(C)(C)Cc1ccccc1 | – | -7.01% [at 42.5 µM] |
| COc1cc(C(=O)NCCCCCC(=O)O)cc(OC)c1OC | – | 3.02% [at 42.5 µM] |
| CC(=O)Oc1ccc([N+](=O)[O-])cc1CCl | 43.3 µM (active) | – |
| O=C(/C=C/c1ccc(O)c(O)c1)O[C@@H]1C[C@@](OC(=O)/C=C/c2ccc(O)c(O)c2)(C(=O)O)C[C@@H](O)[C@@H]1O | – | -4.75% [at 42.5 µM] |
| CC1(C)[C@H](C(=O)O)N2C(=O)C[C@H]2S1(=O)=O | – | -4.37% [at 42.5 µM] |
| COc1cc(Nc2c(C#N)cnc3cc(OCCCN4CCN(C)CC4)c(OC)cc23)c(Cl)cc1Cl | – | -27.6% [at 42.5 µM] |
| Nc1ccc(N=Nc2ccccc2)c(N)c1 | 30 µM (active) | – |
| C=CC(C)(CCC=C(C)C)OC(=O)CC(C)C (stereo not given) | – | 9.22% |
| C1C[C@@H]2[C@H]3CC[C@H](C3)[C@@H]2C1 | – | 0.652% |

| SMILES | Potency | viability change, negative = cytotoxic |
| --- | --- | --- |
| CC(CN(C)C)C(C)(O)Cc1ccc(Cl)cc1 (stereo not given) | – | -5.72% [at 42.5 µM] |
| NNC(=O)CP(=O)(c1ccccc1)c1ccccc1 | – | 3.76% [at 42.5 µM] |
| CC1CC(C)C(=O)C1=O (stereo not given) | – | 5.57% |
| C=C/C(C)=C/C/C=C(\C)CCC=C(C)C | – | 5.88% |
| CN1C(=O)OC(C)(C)C1=O | – | 3.17% |
| CC(C)C(O)(c1ccc(OC(F)(F)F)cc1)c1cncnc1 (stereo not given) | – | -1.39% |
| Cc1cc(C)c(N)cc1C | – | -3.54% |
| CC(C)=CCC1C(=O)N(c2ccccc2)N(c2ccccc2)C1=O | – | -12% [at 42.5 µM] |
| C=C(C)C(=O)OCCCCCCCCCCCCC | – | -2.71% |
| CC(C)=CCC/C(C)=C/CC/C(C)=C/C(=O)OCC(=O)[C@@]1(O)CC[C@H]2[C@@H]3CCC4=CC(=O)C=C[C@]4(C)[C@H]3[C@@H](O)C[C@@]21C | – | -16.5% [at 42.5 µM] |
| C[C@H]1C[C@H](O)c2ccsc2S1(=O)=O | – | 2.1% [at 42.5 µM] |
| O=C(/C=C/c1ccccc1)OCCc1ccccc1 | – | 0.0932% |
| CCCCCC[C@@H](O)C/C=C\CCCCCCCC(=O)O | – | -13.1% |
| O[C@@H]1CO[C@H]2[C@@H]1OC[C@@H]2O | – | -1.11% [at 42.5 µM] |
| CC1CC(OC(=O)C(O)c2ccccc2)CC(C)(C)N1C (stereo not given) | – | 0.633% [at 42.5 µM] |
| CC(C)(C)CC(=O)OCC(=O)[C@@]1(O)CC[C@H]2[C@@H]3CCC4=CC(=O)C=C[C@]4(C)[C@H]3[C@@H](O)C[C@@]21C | – | 1.14% [at 42.5 µM] |
| CC(=O)OCC(=O)NCCCOc1cccc(CN2CCCCC2)c1 | – | 1.52% [at 42.5 µM] |
| Nc1nnc(-c2ccc([N+](=O)[O-])o2)o1 | 30.6 µM (active) | – |
| CCCCN1CCCC1C(=O)Nc1c(C)cc(C)cc1C (stereo not given) | – | -9.05% [at 42.5 µM] |
| Cc1cc2c(OCC(CNC(C)(C)C)OC(=O)c3ccccc3)cccc2[nH]1 (stereo not given) | – | -0.519% [at 42.5 µM] |
